# Bioassay records from PubChem.
# AI-2 QS modul = Vibrio harveyi AI-2 quorum sensing modulators, primary screen, JMH597 strain, luminescence/OD600 ratio. Vibrio harveyi JMH597 AI-2 luminescence/OD600 ratio, 9 h; stronger effect = lower value; strain lacks LuxN and CqsS sensors; 0 = neutral-control median. activity change, % at 7.5 µM. 0.4% of 300,000 active. AID 2094, 2009; in the data active means activity change below about -75%, passing the limit was not always enough; inconclusive means no clear call, values can overlap the other calls;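 further: luminescence divided by OD600 gain over 9 h not by final OD600 alone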
# sPLA2-III inh = human group III sPLA2 inhibitors, primary screen, biochemical, QFRET, BODIPY PC-A2 liposome substrate | inhibition, % at 12.2 µM | QFRET BODIPY PC-A2 liposome hydrolysis, fluorescence | Group 3 secretory phospholipase A2 (Homo sapiens), Q9NZ20 | 0.56% of 370,000 active;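 active means inhibition above mean plus 3 SD of compounds lying within the high and low control bounds, cut at about 19% in these data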;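 further: 0% = median of test compound wells and 100% = no enzyme DMSO wells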
# Target sequence (Q9NZ20 whole entry, looked up): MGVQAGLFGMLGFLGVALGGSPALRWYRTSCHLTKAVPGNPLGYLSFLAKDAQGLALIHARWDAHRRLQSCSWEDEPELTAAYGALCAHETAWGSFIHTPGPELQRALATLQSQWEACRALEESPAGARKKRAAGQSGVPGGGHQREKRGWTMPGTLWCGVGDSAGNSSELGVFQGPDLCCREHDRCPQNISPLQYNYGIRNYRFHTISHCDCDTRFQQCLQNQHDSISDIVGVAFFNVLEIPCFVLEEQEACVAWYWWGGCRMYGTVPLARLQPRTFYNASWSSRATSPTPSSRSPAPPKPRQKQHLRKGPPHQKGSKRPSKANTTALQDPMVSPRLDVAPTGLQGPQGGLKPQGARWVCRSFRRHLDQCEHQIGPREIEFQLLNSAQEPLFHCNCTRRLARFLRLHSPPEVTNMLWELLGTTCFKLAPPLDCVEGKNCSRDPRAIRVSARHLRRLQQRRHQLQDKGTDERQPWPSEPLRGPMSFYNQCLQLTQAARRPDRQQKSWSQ
# ARNT-TACC3 inh = disruptors of ARNT/TACC3 protein interaction, primary screen, biochemical, AlphaScreen, single concentration | Transforming acidic coiled-coil-containing protein 3 (Homo sapiens), Q9Y6A5 | AlphaScreen His-ARNT PAS-B/GST-TACC3 binding, luminescence; TACC3 fragment carries E629A point mutation | inhibition, % at 9.99 µM | 0.66% of 390,000 active;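 active means mean inhibition of replicates at least 50% and at least half of replicates each reaching 50%; inconclusive means half or more replicates reach 50% but mean below 50%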;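 further: 0% = complete ARNT plus TACC3 wells and 100% = ARNT alone without TACC3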
# Rin1 Abl inh = inhibitors of Rin1-Abl protein binding, primary screen, biochemical, TR-FRET; Tyrosine-protein kinase ABL1 (Homo sapiens) + Ras and Rab interactor 1 (Homo sapiens), …; inhibition, % at 7.35 µM; 0.4% of 360,000 active; AID 588664, 2011; in the data active means inhibition above about 5%, passing the limit was not always enough
# Numbers without * were called inactive; ? = inconclusive; . = no result shown. Compounds with a hit are over-represented: about 1.5% of the library has one in this group of screens.
SMILES,AI-2 QS modul,sPLA2-III inh,ARNT-TACC3 inh,Rin1 Abl inh
NC(=O)c1sc2nc3c(c(-c4ccco4)c2c1N)CCC3,19,5,18,-5
Nc1nc(Sc2ccc([N+](=O)[O-])c3nonc23)c2[nH]cnc2n1,.,11,22*,4
CO[C@H]1CN(C)C(=O)c2ccc(NC(=O)C3CC3)cc2OC[C@@H](C)N(C(=O)c2ccccc2)C[C@@H]1C,.,.,-5,.
COc1cccc(/C=N/NC(=O)Cn2nc(C)c([N+](=O)[O-])c2C)c1O,23,-11,65*,-1
C/C(=N\Nc1nc(N)cc(Cl)n1)c1ccc(Cl)c(Cl)c1,-4,-3,9,4
Oc1cccc(C(Nc2nccs2)c2ccc3cccnc3c2O)c1 (stereo not drawn),-85*,14,40,2
CCOC(=O)CCC(NC(=O)CCC(=O)NC(CCC(=O)OCC)C(=O)OCC)C(=O)OCC (stereo not drawn),7,11,-7,-1
C=C(C)c1cccc(C(C)(C)NC(=O)Nc2cc(C)ccc2OC)c1,11,-11,1,-6
COc1cc2nc(Nc3ccc(C)c(C)c3)nc(N)c2cc1OC,0,-7,50*,11
COc1cccc(CNc2cccc3cccnc23)c1O,7,-2,23,4
O=C(COc1ncnc2ccccc12)Nc1ccc(S(=O)(=O)N2CCOCC2)cc1,-92*,-1,-1,-5
Cc1noc(C)c1S(=O)(=O)N(C)C[C@@H]1Oc2ccc(NC(=O)Cc3ccccc3)cc2CC(=O)N([C@H](C)CO)C[C@@H]1C,.,.,-4,.
O=C(O)c1ccc(N/N=C/c2c(F)cccc2Cl)cc1,-79*,2,-5,0
Cc1cc(Cl)c(C)c(S(=O)(=O)Oc2ccccc2NC(=O)CCC(=O)O)c1Cl,.,5,28*,3
O=C(CCN1CCCCC1)N[C@@H]1CC[C@@H](CCNC(=O)c2cc(Cl)cc(Cl)c2)O[C@@H]1CO,.,.,47*,.
CC(=O)NNc1nc(-c2ccccc2)cs1,40,4,5,3
COCc1nnc(NC(=O)c2ccc(S(=O)(=O)N3CCCC3)cc2)o1,11,-5,49*,5
COc1ccc(NC(=O)Nc2cccc3c2O[C@H](CN(C)C(=O)Nc2c(C)noc2C)[C@H](C)CN([C@H](C)CO)C3=O)cc1,.,.,-3,.
C[C@@H]1CCCCO[C@H](CN(C)C(=O)Nc2ccc(C(F)(F)F)cc2)[C@@H](C)CN([C@H](C)CO)C(=O)c2cc(NC(=O)Nc3cccc4ccccc34)ccc2O1,.,.,-6,.
O=C(N/N=C\c1ccccn1)c1ccccc1O,?,-4,59*,-1
Cc1nnc(Nc2ccccn2)c2ccccc12,31,3,33*,-3
CCCNC(=O)[C@H]1[C@H](CO)[C@H]2Cn3c(ccc(-c4ccccc4F)c3=O)[C@@H]1N2C(=O)CC,.,.,-4,.
CNC(=S)NCCc1ccccc1,15,15,-2,2
C/C(=N\O)c1c(O)cc(-c2ccccc2)n(-c2ccccc2)c1=O,-3,-1,-8,1
Clc1ccc(-c2ccc(CNCc3ccccn3)o2)cc1,19,0,73*,-2
SMILES,AI-2 QS modul,sPLA2-III inh,ARNT-TACC3 inh,Rin1 Abl inh
COc1ccc(NC(=O)Nc2ccc3c(c2)C(=O)N([C@H](C)CO)C[C@H](C)[C@H](CN(C)Cc2ccc4c(c2)OCO4)O3)cc1,.,.,7,.
O=C(N[C@@H]1CC[C@@H](CCn2cc(-c3ccccn3)nn2)O[C@H]1CO)c1ccncc1,.,.,62*,.
O=C(OCC(=O)c1c[nH]c2ccccc12)c1ccc([N+](=O)[O-])s1,-99*,-18,10,0
O=C(NCCCn1ccnc1)/C(=C/c1ccccc1)NC(=O)c1ccccc1,22,1,15,5
O=C(NNC(=S)NC(=O)c1cccnc1)c1ccc(F)cc1,-84*,7,28,-3
C[C@H](CO)N1C[C@H](C)[C@H](CN(C)C(=O)NC2CCCCC2)OCCCC[C@H](C)Oc2ccc(NC(=O)C3CCCCC3)cc2C1=O,.,.,-5,.
OC(c1ccccn1)(c1ccccn1)c1ccccn1,13,4,75*,-6
CCc1ccc(S(=O)(=O)/N=C2\C=C(Nc3ccc(C(=O)O)cc3)C(=O)c3ccccc32)cc1,11,0,74*,3
Cn1c(CC(=O)NN)c(Sc2ccccc2)c2ccccc21,12,-1,-3,0
CC(CCC(=O)NN)C1CCC2C3CCC4CC(O)CCC4(C)C3CCC12C (stereo not drawn),.,2,-7,-2
C[C@@H]1CCCCO[C@@H](CN(C)C(=O)Nc2ccc(F)cc2)[C@H](C)CN([C@H](C)CO)C(=O)c2cc(NC(=O)CCC(F)(F)F)ccc2O1,.,.,-13,.
COc1cc(NC(C)CCCNC(C)C)c2ncccc2c1OC (stereo not drawn),.,2,59*,3
C[C@@H]1CN([C@H](C)CO)C(=O)c2cc(-c3ccccc3)cnc2O[C@H]1CN(C)C(=O)C1CCOCC1,.,.,-9,.
Cc1ccccc1C(=O)Nc1ccc(-c2nc3ccc(C(=O)c4ccccc4)cc3[nH]2)cc1,4,-9,0,8.5*
COc1ccc(C2=Nn3c(nnc3-c3ccccn3)SC2)cc1OC,19,5,83*,-4
CCC(c1nnc(SCC(=O)Nc2cc(C)on2)o1)N(C)C (stereo not drawn),.,7,76*,2
COc1ccc(CN(C)C[C@@H]2OCCCC[C@@H](C)Oc3ccc(NC(=O)c4ccccc4)cc3C(=O)N([C@@H](C)CO)C[C@H]2C)cc1,.,.,-7,.
COc1cc(-c2nnc(NC(=O)CS(=O)(=O)c3ccc(C)cc3)o2)cc(OC)c1OC,17,5,45*,-2
NC(=N\N=Cc1ccco1)/C(N)=N/N=Cc1ccco1,.,3,63*,7
O=Nc1c(O)[nH]c2ccc(Cl)c(Cl)c12,.,-77,59*,0
CC(NC1=CC(=O)c2cccnc2C1=O)C(O)c1ccccc1 (stereo not drawn),.,5,47*,0
C[C@@H]1CN([C@H](C)CO)C(=O)c2cc(NC(=O)CCN3CCOCC3)ccc2O[C@H]1CN(C)C(=O)NC1CCCCC1,.,.,-4,.
CCOc1ccccc1-n1c(SCC(N)=O)nnc1-c1ccccc1,2,4,8,-1
CCCS(=O)(=O)N1CCCC(C(=O)NC2CCCCC2)C1 (stereo not drawn),34,11,-11,2
O=C(N/N=C/c1c[nH]c2ccccc12)c1sc2ccccc2c1Cl,19,-15,42,-2
CO[C@H]1CN(C)C(=O)c2cc(NC(=O)Nc3c(C)noc3C)ccc2OC[C@H](C)N(CCC(F)(F)F)C[C@@H]1C,.,.,-2,.
Cn1cnc(S(=O)(=O)N2C[C@@H](O)COC[C@H]3O[C@@H](CC(=O)NCc4cc(F)cc(F)c4)CC[C@@H]32)c1,.,.,4,.
Cc1[nH]n(-c2ccccc2)c(=O)c1/C=N/NC(=O)C(C)C,24,4,70*,-3
O=C1C(N2CCOCC2)=Cc2cccc3cccc1c23,.,-70,.,-6
